Test results reported in PubChem BioAssay (NCATS).
Where “and” joins values, the source holds several entries; their conditions need not be identical. Equal values may be shown once. Inconclusive results are not listed. Calls of active or inactive are those of the source. Unless noted, calls follow the shape of the dose curve; as a rule, active = well fitted curve in the direction sought with a large enough effect; inconclusive = small, poorly fitted or top-dose-only effect, or another doubt; inactive = no such curve, though single readings can be large; an effect the other way counts as inactive or inconclusive.

Legend:
[1] = Cell Viability - NIH 3T3 (AID 541); conditions: NIH 3T3 cell viability, qHTS; activity change, negative = cytotoxicity: at 92.2 µM (top of the series); also: nearly all actives have a fitted effect of over 25% in size; also: potency is read from the fitted curve at half-maximal effect;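 as to activity change, negative = cytotoxicity: plate controls were DMSO alone for no effect and tamoxifen positive control for full effect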
In short: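 Luminescent ATP signal (CellTiter-Glo) served as the viability read-out after NIH 3T3 cells were exposed to compounds over a concentration range for 40 hr at 37 °C. Hill-equation modelling of concentration-response data gave AC50.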

[2] = Cell Viability - SH-SY5Y (AID 544); conditions: SH-SY5Y neuroblastoma cell viability; viability change, negative = cytotoxic: at 92.2 µM (top of the series); also: nearly all actives have a fitted effect of over 55% in size; also: potency is read from the fitted curve at half-maximal effect;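 as to viability change, negative = cytotoxic: 0% = DMSO alone and -100% = 100 µM tamoxifen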
In short: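 Luminescent ATP read-out (CellTiter-Glo) measures loss of viable SH-SY5Y neuroblastoma cells after 40 hr compound exposure at 37 °C. AC50 values derive from standard Hill modelling of qHTS concentration-response data.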

[3] = Cell Viability - LYMP2-001 (AID 921);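 also: 0% = DMSO only and full inhibition = tetraoctylammonium bromide control wells; nearly all actives have a fitted effect of over 70% in size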
In short: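 Human lymphoblastoid cells (Coriell), 2500 per well, were preincubated 5 hr at 37 C, then exposed to compounds in complete medium for 24 hr at 37 C. Cellular ATP was read by CellTiter-Glo luminescence; AC50 from Hill fits of concentration-response data.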

[4] = Cell Viability - LYMP1-003 - Assay at 40 hr (AID 964); also: % is scaled to controls: 0 for no effect and ±100 for the full control effect; nearly all actives have a fitted effect of over 60% in size
In short: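 Cells were seeded at 2500 per well and incubated 5 hr at 37 C. Compounds were added across a concentration series and left 40 hr at 37 C. CellTiter-Glo was added for 30 min at room temperature before luminescence reading.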

[5] = Cell Viability - LYMP2-004 (AID 966);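 also: plate controls were DMSO only for no effect and tetraoctylammonium bromide control for full effect; nearly all actives have a fitted effect of over 65% in size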
In short: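 Cells seeded 2500/well, rested 5 hr at 37 C, dosed across a concentration series, incubated 24 hr at 37 C, then CellTiter-Glo added for 30 min at room temperature and luminescence read. Hill fitting gave AC50.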

[6] = Cell Viability - LYMP2-015 (AID 971);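 also: 0% = DMSO only and full effect = 92 µM tetraoctylammonium bromide; nearly all actives have a fitted effect of over 55% in size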
In short: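 Luminescent ATP read-out (CellTiter-Glo) served as the viability measure after lymphoblastoid cells were exposed to compounds for 24 hours at 37 C. Concentration-response data were fitted with the Hill equation to give AC50.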

[7] = Cell Viability - LYMP2-017 (AID 972); also: % is scaled to controls: 0 for no effect and ±100 for the full control effect; nearly all actives have a fitted effect of over 55% in size
In short: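 2500 cells/well, 5 h 37 C; cpd 24 h 37 C in complete medium; CellTiter-Glo, 30 min RT; luminescence (ATP). AC50 via Hill fit, qHTS.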

[8] = Cell Viability - LYMP2-025 (AID 976);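 also: plate controls were DMSO only for no effect and tetraoctylammonium bromide control for full effect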
In short: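 Seed 2500 LYMP2-025 cells/well; 5 hr at 37 C; add compound; 24 hr at 37 C; add CellTiter-Glo; 30 min RT; read luminescence. AC50 from Hill-modelled concentration-response.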

[9] = Cell Viability - LYMP2-006 (AID 978); also: % is scaled to controls: 0 for no effect and ±100 for the full control effect; nearly all actives have a fitted effect of over 60% in size
In short: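 Human lymphoblastoid cells, 2500 per well, were preincubated 5 hr at 37 C, then exposed to compounds for 24 hr at 37 C in complete medium. Viability was read as intracellular ATP by CellTiter-Glo luminescence; AC50 from Hill-equation fits of qHTS concentration-response data.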

[10] = Cell Viability - LYMP2-010 (AID 981); also: % is scaled to controls: 0 for no effect and ±100 for the full control effect; nearly all actives have a fitted effect of over 55% in size
In short: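 Luminescent ATP signal (CellTiter-Glo) served as the viability read-out. Cells of the human lymphoblastoid line were treated with compound over a concentration range for 24 hours at 37 C, and AC50 values came from Hill-equation modeling.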

[11] = Cell Viability - LYMP2-012 (AID 982)
[12] = Cell Viability - LYMP2-014 (AID 983);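 also: plate controls were DMSO only for no effect and 92 µM tetraoctylammonium bromide for full effect; nearly all actives have a fitted effect of over 50% in size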
In short: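 Luminescent ATP signal (CellTiter-Glo, 30 min at room temperature) serves as the viability read-out after 24 hr compound exposure at 37 C. Cells were seeded at 2500 per well and settled 5 hr beforehand.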

[13] = Cell Viability - LYMP2-022 (AID 987)
In short: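 qHTS: human lymphoblastoid cells 2500/well; 5 hr 37 C; cpd added; 24 hr 37 C; CellTiter-Glo, 30 min RT; luminescence. AC50 via Hill fit; tetraoctylammonium bromide positive ctrl.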

[14] = qHTS assay for small molecule agonists of retinoid X receptor alpha signaling (AID 588544; calls by dose curve); conditions: HEK293T RXRa-UAS-bla, beta-lactamase reporter, 18 h; 530 nm emission
[15] = biological target: Retinoic acid receptor RXR-alpha (Homo sapiens) (UniProt P19793); assay: as above
[16] = biological target: Thyroid hormone receptor beta (Homo sapiens) (UniProt P10828); assay: qHTS assay for small molecule agonists of thyroid hormone receptor beta signaling (AID 588545; calls by dose curve;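 also: 0% = DMSO only and 100% = 10 nM T3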)
In short: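 Beta-lactamase reporter activity under TR response element control is measured in HEK 293 cells after 18 hrs compound exposure. Signal is ratiometric CCF4 fluorescence, 460/530 nm.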

[17] = qHTS assay for small molecule antagonists of retinoid X receptor alpha signaling (AID 588546; active = well fitted inhibition curve with a large enough effect in the signal ratio, with a control signal flat, not every such curve was filed as active; the % refers to the signal ratio;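 also: cells stimulated with 9-cis-retinoic acid as agonist; % is scaled to controls: 0 for no effect and ±100 for the full control effect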); conditions: HEK293T RXRa-UAS-bla, beta-lactamase ratio, antagonist mode; measured here: W530 green channel, cytotoxicity proxy
In short: (§1)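 Beta-lactamase reporter inhibition, read as CCF4 fluorescence ratio (ex 405, em 460/530 nm) after 2 h at RT. HEK293T UAS-bla cells, 2500/well, were stimulated with 9-cis-RA at 500 or 100 nM final alongside test compound for 18 h at 37 C.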

[18] = biological target: Retinoic acid receptor RXR-alpha (Homo sapiens) (UniProt P19793); assay: as above; conditions: HEK293T RXRa-UAS-bla, beta-lactamase ratio, antagonist mode
In short: as §1

[19] = biological target: Thyroid hormone receptor beta (Homo sapiens) (UniProt P10828); assay: qHTS assay for small molecule antagonists of thyroid hormone receptor beta signaling (AID 588547; active = well fitted inhibition curve with a large enough effect in the signal ratio, with a control signal flat, not every such curve was filed as active; the % refers to the signal ratio;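 also: cells stimulated with 0.4 nM T3 agonist during compound exposure; % is scaled to controls: 0 for no effect and ±100 for the full control effect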); conditions: TR-UAS-bla HEK293, beta-lactamase ratio, antagonist mode, 18 h
In short: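 TR-UAS-bla GripTite HEK293 cells in 2% charcoal/dextran FBS medium were preincubated 4 h at 37 C, given compound (0.59 nM to 92 uM) plus 0.4 nM T3 (final) for 18 h, then CCF4 for 2 h at RT; Hill fit gave IC50.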

[20] = biological target: Voltage-gated inwardly rectifying potassium channel KCNH2 (Homo sapiens) (UniProt Q12809); assay: qHTS Assay for Small Molecule Inhibitors of the Human hERG Channel Activity (AID 588834);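 also: lower thallium flux fluorescence means stronger hERG block; nearly all actives have a fitted effect of over 50% in size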; also: potency is read from the fitted curve at half-maximal effect
In short: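 U2OS cells transduced with hERG via BacMam (MOI ~100), plated 2000/well, loaded with FluxOR thallium dye, compound ~10 min, then stimulation buffer; fluorescence decrease read kinetically; AC50 from Hill fits.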

Voltage-gated inwardly rectifying potassium channel KCNH2 (Homo sapiens), sequence (Q12809 whole entry, looked up): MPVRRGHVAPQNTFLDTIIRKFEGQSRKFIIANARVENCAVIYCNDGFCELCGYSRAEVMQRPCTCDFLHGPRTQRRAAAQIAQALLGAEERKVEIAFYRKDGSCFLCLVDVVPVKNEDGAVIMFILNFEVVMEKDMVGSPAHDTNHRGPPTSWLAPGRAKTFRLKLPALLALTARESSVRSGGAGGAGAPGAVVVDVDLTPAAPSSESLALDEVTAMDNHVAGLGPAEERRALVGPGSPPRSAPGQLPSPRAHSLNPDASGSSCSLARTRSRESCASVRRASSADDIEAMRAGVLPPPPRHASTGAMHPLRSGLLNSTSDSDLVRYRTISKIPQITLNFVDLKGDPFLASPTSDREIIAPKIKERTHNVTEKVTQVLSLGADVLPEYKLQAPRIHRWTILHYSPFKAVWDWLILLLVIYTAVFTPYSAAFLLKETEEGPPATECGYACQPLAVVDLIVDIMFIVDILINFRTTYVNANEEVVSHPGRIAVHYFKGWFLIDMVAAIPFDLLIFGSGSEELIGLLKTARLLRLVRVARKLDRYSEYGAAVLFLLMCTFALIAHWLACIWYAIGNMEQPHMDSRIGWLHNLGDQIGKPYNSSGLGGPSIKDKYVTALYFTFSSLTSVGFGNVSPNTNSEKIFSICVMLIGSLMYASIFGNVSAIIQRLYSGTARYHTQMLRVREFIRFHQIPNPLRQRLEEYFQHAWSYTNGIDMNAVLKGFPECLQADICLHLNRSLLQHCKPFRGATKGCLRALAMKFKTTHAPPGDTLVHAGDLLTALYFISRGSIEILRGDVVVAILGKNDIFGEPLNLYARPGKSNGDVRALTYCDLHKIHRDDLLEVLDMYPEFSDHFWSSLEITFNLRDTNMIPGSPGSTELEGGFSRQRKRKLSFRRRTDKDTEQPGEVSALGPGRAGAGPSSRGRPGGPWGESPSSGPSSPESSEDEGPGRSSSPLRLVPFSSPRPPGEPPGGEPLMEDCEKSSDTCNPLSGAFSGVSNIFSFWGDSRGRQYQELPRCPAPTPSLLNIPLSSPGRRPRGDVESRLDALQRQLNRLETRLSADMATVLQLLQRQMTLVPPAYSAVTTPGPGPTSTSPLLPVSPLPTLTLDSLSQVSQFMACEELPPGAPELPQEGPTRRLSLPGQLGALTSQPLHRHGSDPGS
Thyroid hormone receptor beta (Homo sapiens), sequence (P10828 whole entry, looked up): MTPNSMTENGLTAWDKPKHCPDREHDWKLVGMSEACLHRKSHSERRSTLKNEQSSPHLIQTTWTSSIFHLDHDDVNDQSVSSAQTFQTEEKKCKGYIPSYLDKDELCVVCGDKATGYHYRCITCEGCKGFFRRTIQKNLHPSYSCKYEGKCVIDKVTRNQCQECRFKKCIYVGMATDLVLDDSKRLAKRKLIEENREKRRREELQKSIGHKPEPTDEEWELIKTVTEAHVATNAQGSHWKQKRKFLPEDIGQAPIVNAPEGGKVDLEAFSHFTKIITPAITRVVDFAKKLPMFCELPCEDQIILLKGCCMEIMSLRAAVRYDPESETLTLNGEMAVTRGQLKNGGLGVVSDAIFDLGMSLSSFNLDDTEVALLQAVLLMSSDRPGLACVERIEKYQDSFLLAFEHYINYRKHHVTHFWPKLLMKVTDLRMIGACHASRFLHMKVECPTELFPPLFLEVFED
Retinoic acid receptor RXR-alpha (Homo sapiens), sequence (P19793 whole entry, looked up): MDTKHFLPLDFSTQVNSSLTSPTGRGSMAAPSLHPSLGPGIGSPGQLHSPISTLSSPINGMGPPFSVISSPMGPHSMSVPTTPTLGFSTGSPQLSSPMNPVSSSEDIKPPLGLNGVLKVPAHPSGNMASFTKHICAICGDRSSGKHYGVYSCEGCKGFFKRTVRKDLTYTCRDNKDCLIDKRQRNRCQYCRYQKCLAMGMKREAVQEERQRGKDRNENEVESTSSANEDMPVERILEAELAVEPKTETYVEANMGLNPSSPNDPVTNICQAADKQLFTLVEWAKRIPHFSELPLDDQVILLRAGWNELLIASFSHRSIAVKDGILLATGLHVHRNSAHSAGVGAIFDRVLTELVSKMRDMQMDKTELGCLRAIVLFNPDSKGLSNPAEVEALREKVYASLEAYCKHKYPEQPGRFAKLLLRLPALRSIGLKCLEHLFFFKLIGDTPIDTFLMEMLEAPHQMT

CC(=O)CCC(C)=O
inactive: Potency [1] | Potency [2] | Potency [3] | Potency [4] | Potency [5] | Potency [6] | Potency [7] | Potency [8] | Potency [9] | Potency [10] | Potency [11] | Potency [12] | Potency [13] | outcome [15] | Potency [16] | max response [18] 0.643% | activity change % (negative = inhibition) [19] 15% | Potency [20]
-1.17%: max response [17]
0.0938%: max response [14]

Cl/C=C/CCl
3.06%: max response [17]
inactive: Potency [1] | Potency [2] | Potency [3] | Potency [4] | Potency [5] | Potency [6] | Potency [7] | Potency [8] | Potency [9] | Potency [10] | Potency [11] | Potency [12] | Potency [13] | outcome [15] | Potency [16] | max response [18] 3.74% | activity change % (negative = inhibition) [19] -4.73% | Potency [20]
-6.27%: max response [14]

BrC(Br)Br
0.74%: max response [14]
-5.42%: max response [17]
inactive: Potency [1] | Potency [2] | Potency [3] | Potency [4] | Potency [5] | Potency [6] | Potency [7] | Potency [8] | Potency [9] | Potency [10] | Potency [11] | Potency [12] | Potency [13] | outcome [15] | Potency [16] | max response [18] 20% | activity change % (negative = inhibition) [19] -8.09% | Potency [20]

BrCC(Br)C1CCC(Br)C(Br)C1 (stereo not drawn)
-6.79%: max response [17]
active: Potency [20] 22.4 µM
6.74%: max response [14]
inactive: Potency [3] | Potency [4] | Potency [6] | Potency [7] | Potency [8] | Potency [9] | Potency [10] | Potency [11] | Potency [12] | Potency [13] | outcome [15] | Potency [16] | max response [18] 18% | activity change % (negative = inhibition) [19] 5.99%

C=CC=O
active: viability change, negative = cytotoxic [2] -91.6%
-0.594%: max response [14]
inactive: Potency [1] | Potency [3] | Potency [4] | Potency [5] | Potency [6] | Potency [7] | Potency [8] | Potency [9] | Potency [10] | Potency [11] | Potency [12] | Potency [13] | outcome [15] | Potency [16] | activity change % (negative = inhibition) [19] 2.84% | Potency [20]

COC(=O)Nc1nc2ccccc2[nH]1
1.76%: max response [17]
active: Potency [1] 6.31 µM | Potency [2] 7.94 µM
inactive: Potency [7] | Potency [8] | Potency [9] | Potency [10] | Potency [11] | Potency [12] | Potency [13] | Potency [16] | max response [18] -21.4% | activity change % (negative = inhibition) [19] -22.5% and -22.8% | Potency [20]

Clc1cccc2ccccc12
0.056%: max response [14]
inactive: Potency [1] | Potency [2] | Potency [3] | Potency [4] | Potency [5] | Potency [6] | Potency [7] | Potency [8] | Potency [9] | Potency [10] | Potency [11] | Potency [12] | Potency [13] | outcome [15] | Potency [16] | max response [18] -3.67% | activity change % (negative = inhibition) [19] -4.95% | Potency [20]
-3.08%: max response [17]

CC(C)(OOC(C)(C)c1ccccc1)c1ccccc1
active: Potency [20] 15.8 µM
-7.49% and -13.6%: max response [14]
inactive: Potency [1] | Potency [3] | Potency [4] | Potency [5] | Potency [6] | Potency [7] | Potency [8] | Potency [9] | Potency [10] | Potency [11] | Potency [12] | Potency [13] | outcome [15] | Potency [16] | max response [18] 4.95% | activity change % (negative = inhibition) [19] 6.91%
-11%: max response [17]

Cc1cc(-c2cc(C)c(N)c(C)c2)cc(C)c1N
-7.36%: max response [14]
-0.244%: max response [17]
inactive: Potency [1] | Potency [2] | Potency [3] | Potency [4] | Potency [5] | Potency [6] | Potency [7] | Potency [8] | Potency [9] | Potency [10] | Potency [11] | Potency [12] | Potency [13] | outcome [15] | Potency [16] | max response [18] -4.04% | activity change % (negative = inhibition) [19] 5.74% | Potency [20]
